Reference: PubChem BioAssay (NCI)
The panel holds about 79,000 compounds, 15% with a hit somewhere; the sample as a whole holds those more often. A number with no mark means an inactive call. The source made the active and inactive calls. No stated cut-off is given here; in the data, active means growth inhibition above about 70%; inactive means the rest.

Legend:
[1] = NCI Yeast Anticancer Drug Screen. Data for the rad50 strain (AID 155);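 further: 0% = growth of vehicle-only cultures of the same strain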; conditions: S. cerevisiae rad50 strain growth inhibition; at 50.0 µM; active compounds read high
Procedure, shortened: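 Genetically altered yeast (DNA repair pathway); compound treatment; growth inhibition vs vehicle ctrl.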

[2] = NCI Yeast Anticancer Drug Screen. Data for the mec2-1 strain (AID 157); conditions: S. cerevisiae mec2-1 strain, at 50.0 µM, active compounds read high
Procedure, shortened: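 mec2-1 yeast strain, carrying an alteration in DNA damage repair or cell cycle control, was exposed to compounds; growth inhibition was measured relative to vehicle-treated controls.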

[3] = NCI Yeast Anticancer Drug Screen. Data for the sgs1 mgt1 strain (AID 161);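 further: 0% = growth of cultures given vehicle only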; conditions: S. cerevisiae sgs1 mgt1 strain, at 50.0 µM, active compounds read high
Procedure, shortened: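 Growth of a repair-deficient yeast mutant was monitored after compound treatment and expressed as inhibition relative to vehicle-treated cultures.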

[4] = NCI Yeast Anticancer Drug Screen. Data for the cln2 rad14 strain (AID 165);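 further: 0% = growth equal to vehicle treated cultures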; conditions: S. cerevisiae cln2 rad14 strain, at 50.0 µM, active compounds read high
Procedure, shortened: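 Yeast carrying cln2 and rad14 alterations (cell cycle control and DNA damage repair) were exposed to compounds. Growth inhibition was measured against vehicle-treated controls.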

[5] = NCI Yeast Anticancer Drug Screen. Data for the bub3 strain (AID 167); conditions: S. cerevisiae bub3 mutant strain, at 50.0 µM, active compounds read high
Procedure, shortened: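 Yeast carrying a defined mutation is treated with each compound, and growth is compared with that of vehicle-exposed cells to give inhibition.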

[6] = NCI Yeast Anticancer Drug Screen. Data for the mlh1 rad18 strain (AID 175); conditions: S. cerevisiae mlh1 rad18 strain growth inhibition; at 50.0 µM; active compounds read high
Procedure, shortened: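 Growth inhibition of the yeast strain was measured after compound exposure and expressed relative to vehicle-treated controls. The strain carries defined defects in DNA damage repair.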

Row | Compound | growth inhibition [1] | growth inhibition [2] | growth inhibition [3] | growth inhibition [4] | growth inhibition [5] | growth inhibition [6]
1 | COc1cc(OC)c(NC2=CC(c3ccc(Cl)cc3)OC2=O)cc1Cl (stereo unspecified) | 27.3% | 1.85% | 12.8% | -3.6% | 1.4% | 17.8%
2 | CCCC(=O)CC(C)C(=O)C(=O)NC12CC3CC(CC(C3)C1)C2 (stereo unspecified) | 14.6% | 8.35% | 13.4% | 20.2% | 4.4% | 30.3%
3 | CC(=O)OCC1CCCCO1 (stereo unspecified) | 2.6% | -1.65% | -6.1% | -0.2% | -0.2% | -4.7%
4 | CC(C)=C1C=CC=C1 | -8% | 0.65% | 1.6% | -5% | 9.4% | -6.95%
5 | CN(C)CC1CCC(CN(C)C)C(=O)C1=O (stereo unspecified) | -36% | -39.4% | -64.5% | -14.7% | -31.3% | -31.3%
6 | O=C(CSc1nnc(Cc2ccccc2)o1)Nc1ccc(Cl)cc1Cl | -18.8% | -41% | -41.3% | -10.7% | -10.2% | -14%
7 | CC(C)(CO)N1CCN(C(=S)Nc2ccccc2)CC1 | 17.9% | -2.6% | -0.3% | -1.9% | -10.8% | 17.8%
8 | NC(=S)Nc1ccccc1-c1ccccc1 | 36.2% | 13.8% | 25% | -6.9% | 32.5% | 33.2%
9 | CC(O)C(c1ccc(N(C)C)cc1)c1ccc(N(C)C)cc1 (stereo unspecified) | -6.25% | 3.1% | 2.35% | -14.6% | 6.05% | 2.45%
10 | CO[C@H](C)[C@@](O)(C(=O)OCC1=CCN2CCC[C@@H]12)C(C)C | -2.3% | -9.4% | 32.4% | 8.65% | 4.5% | 16.3%
11 | C=C(C)C(=O)OCCN(CC)CC | 33.9% | -4.15% | 17.7% | 23.6% | 11.4% | 23.5%
12 | Cc1cc(=O)c2cccc(-c3ccccc3)c2[nH]1 | 19.5% | 1.25% | 1.15% | -30.9% | -12.9% | 22.2%
13 | CC(=O)N(C)C1=C(Sc2ccc([N+](=O)[O-])cc2)C(=O)c2ccccc2C1=O | 97% (active) | 99.5% (active) | 97.5% (active) | 99% (active) | 99.1% (active) | 98.9% (active)
14 | CCCCCCCCNC=O | 26.1% | 11.1% | 9.45% | 1.1% | 13.1% | 20.8%
15 | COc1ccccc1-n1c(C)nc2c(cnn2CN2CCCCC2)c1=O | 0.85% | -6.4% | 12.3% | -0.7% | 0.95% | 12%
16 | Cc1cc(=O)[nH]c2c(C)cc(Cl)cc12 | 9.95% | -5.25% | 14.9% | 17.1% | -18.4% | 1.65%
17 | CCCCCCCCCCCCCC(=O)OC | 27.6% | 15.3% | 16.5% | -9.3% | -1.4% | 31.4%
18 | O=C(/C(=N/O)c1ccc(Cl)cc1)c1ccccc1 | 99.5% (active) | 99.5% (active) | 99.4% (active) | 99% (active) | 99.3% (active) | 99.6% (active)
19 | Cn1c2nc(=O)n(-c3ccccc3)c(=O)c-2nc2c1CCCC2 | -4.95% | -10.7% | 1.55% | -6.45% | 3.9% | -60.7%
20 | O=C1C(=Nc2ccc(Cl)nc2)CC(c2ccccc2)N1c1ccc(Cl)nc1 (stereo unspecified) | 7.9% | 9.25% | 16.1% | 22.4% | 3% | -4%
21 | O=Cc1ccc(N2CCCCC2)cc1 | 4.05% | 7.95% | -13.2% | -24.2% | -8.25% | -4.45%
